VP16 counter: Gal4-VP16 reporter inhibition counter-screen. 3.5% of 310,000 active. Drosophila S2 Gal4-VP16 UAS-luciferase, luminescence, 20 h. Potency, µM (doses to about 53.6 µM), for inactives: top-dose activity, negative = inhibition, hits mostly inhibitors;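 also: Gal4-VP16 expression switched on by copper sulfate through the metallothionein promoter; nearly all actives have a fitted effect of over 50% in size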
Tau fibril ThT: blocks human tau fibril formation measured by thioflavin T. recombinant tau K18 P301L, heparin-induced fibrillization, ThT fluorescence. Potency, µM (series often up to 57.4 µM), for inactives: top-dose activity, negative = inhibition, actives largely listed as inhibitors. 2.1% of 270,000 active. AID 1460; also: nearly all actives have a fitted effect of over 55% in size
Target sequence (P10636 561-689 P618L limits assumed): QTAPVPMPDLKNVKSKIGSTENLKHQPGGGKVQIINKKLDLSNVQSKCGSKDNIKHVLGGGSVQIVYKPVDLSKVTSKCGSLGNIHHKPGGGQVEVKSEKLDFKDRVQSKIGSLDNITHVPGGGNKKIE
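Recombinant human tau K18 fragment […] carrying P301L, 15 uM unlabeled plus 0.24 uM Alexa 594-labeled, was fibrillized with 20 uM heparin in 100 mM sodium acetate pH 7 for 6 hr at 37 C; 30 uM ThT fluorescence read after 1 hr.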
RORgamma inh: ROR gamma (mouse) transcription inhibition | 5.4% of 310,000 active | Drosophila S2 Gal4-RORgamma UAS-luciferase reporter, 20 h | Potency, µM (top dose mostly 53.6 µM), for inactives: at the highest dose activity change, negative = inhibition, most hits filed as inhibitors | P51450 | AID 2551; also: nearly all actives have a fitted effect of over 60% in size
Target sequence (P51450 whole entry, looked up, the tested form may be a part): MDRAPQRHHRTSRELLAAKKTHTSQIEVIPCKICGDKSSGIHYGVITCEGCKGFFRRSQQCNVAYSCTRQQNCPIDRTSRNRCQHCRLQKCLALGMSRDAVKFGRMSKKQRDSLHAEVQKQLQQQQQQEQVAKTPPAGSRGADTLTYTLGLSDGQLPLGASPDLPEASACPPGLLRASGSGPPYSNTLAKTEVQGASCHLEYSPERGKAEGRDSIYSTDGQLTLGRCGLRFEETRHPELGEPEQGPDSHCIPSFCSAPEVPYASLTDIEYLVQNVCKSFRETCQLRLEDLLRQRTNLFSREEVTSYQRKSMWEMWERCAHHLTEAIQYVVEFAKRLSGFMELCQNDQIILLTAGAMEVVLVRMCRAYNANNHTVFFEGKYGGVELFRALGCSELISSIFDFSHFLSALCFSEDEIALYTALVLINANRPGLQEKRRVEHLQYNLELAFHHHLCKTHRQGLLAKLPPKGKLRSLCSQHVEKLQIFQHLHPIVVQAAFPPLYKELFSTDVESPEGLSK
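Luminescence from a UAS-regulated Photinus luciferase reporter in stably transfected Drosophila Schneider cells is measured; decreased signal marks ROR gamma inhibition. Fusion expression is induced by 700 uM copper sulfate for 20 hr.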
Tau fluor counter: counter-screen for tau fibril formation inhibitors; AID 1463; 0.93% of 280,000 active; Potency, µM (doses to about 57.7 µM), inactives show at the highest dose activity change, negative = decrease; tau K18 P301L Alexa594 fluorescence, heparin fibrillization; also: nearly all actives have a fitted effect of over 55% in size
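Human tau K18 P301L (15 uM unlabeled, 0.24 uM Alexa 594-labeled) in 100 mM sodium acetate pH 7 with 20 uM heparin, 6 hr at 37 C. ThT 30 uM added, 1 hr ambient; Alexa 594 FP and total fluorescence read at 555/632 nm.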
Tau FP inhib: blocks human tau fibril formation measured by polarization; K18 P301L tau heparin fibrillization, Alexa594 FP, 6 h; 0.39% of 280,000 active; Potency, µM (series often up to 57.7 µM), without a hit: at the top dose activity, negative = inhibition, usual class: inhibitors; P10636; also: nearly all actives have a fitted effect of over 55% in size
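K18 P301L tau (15 uM unlabeled/0.24 uM Alexa 594-labeled, final) + compound + heparin 20 uM final; 100 mM NaOAc pH 7; 6 hr 37 C; ThT 30 uM final added, 1 hr RT; FP ex 555/em 632 nm.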
The depositor's hits bear a star; ? = inconclusive; / = not tested or not shown; [ ] = another dose, or the depositor's remark. Shown are actives, neighbours in structure and some others; about 7.3% of the full set was active somewhere. Calls follow the shape of the dose curve; as a rule, active = well fitted curve in the direction sought with a large enough effect; inconclusive = small, poorly fitted or top-dose-only effect, or another doubt; inactive = no such curve, though single readings can be large; an effect the other way counts as inactive or inconclusive. % is scaled to controls: 0 for no effect and ±100 for the full control effect; potency is read from the fitted curve at half-maximal effect.

SMILES	VP16 counter	Tau fibril ThT	RORgamma inh	Tau fluor counter	Tau FP inhib
CC1=C(C(=O)N(C)C)C(c2cccc(Cl)c2)NC(=O)N1 (centres undefined)	-2.0%	-1.3%	11.2µM*	-1.8%	-7.1%
O=C1NN(c2ccccc2)C(=O)/C1=C\c1ccc2c(c1)OCO2	-14.6%	/	?	/	/
S=c1[nH]cnc2scc(-c3ccc(Cl)cc3)c12	1µM*	-11.5%	0.447µM*	-22.6%	-11.1%
Cc1cc(-c2ccccc2)nc(N/N=C/c2ccc([N+](=O)[O-])cc2)n1	-23.5%	7.08µM*	-29.5%	?	-12.4%
CCOC(=O)C(NC(=O)CC)(N1CCc2ccccc2C1)C(F)(F)F (centres undefined)	-10.8%	22.4µM*	-2.1%	-15.6%	?
Cc1ccc2nc(C3CCCN(C(=S)Nc4cccc(C)c4C)C3)[nH]c2c1 (centres undefined)	?	-6.1%	11.2µM*	-19.8%	-6.9%
O=C(CNc1cccc2ccccc12)N/N=C/c1ccc[nH]1	14.1µM*	?	5.01µM*	-26.0%	19.2%
CCOC(=O)C1=C(CSc2nc3c(cc2C#N)CN(C)CC3)OC(N)=C(C#N)C1c1ccc(Cl)cc1 (centres undefined)	-9.7%	20µM*	8.9%	?	-16.0%
CC(C)C(C)(C#N)NC(=O)CSc1nnc(-c2ccncc2)n1Cc1ccccc1 (centres undefined)	-6.4%	-0.9%	8.3%	-2.6%	-11.4%
Cc1cc(C)cc(OCC(=O)Nc2cccc(-c3nc4ccccc4[nH]3)c2)c1	/	-14.2%	/	11.2µM*[quencher]	22.4µM*
COc1ccc(NC(=O)COC(=O)C(CC(C)C)N2C(=O)C3CC=CCC3C2=O)cc1Cl (centres undefined)	22.4µM*	-4.4%	-2.9%	-2.0%	-7.0%
Cc1cccn2c(=O)cc(CSc3nnc(NC(=O)C(C)C)s3)nc12	/	-5.6%	/	-2.4%	-5.7%
CCN(CC)c1ccc(C(=S)NC2CCCCC2)cc1	14.1µM*	?	8.91µM*	?	8.5%
COC(=O)C1=C(C)N(Cc2ccccc2)C(=S)N[C@H]1c1ccccc1	15.8µM*	/	3.16µM*	/	/
NC(=S)N/N=C/c1ccc(-c2cc(Cl)ccc2Cl)o1	2.82µM*	?	1.26µM*	?	0.3%
C[S+](C)CC[C@H](N)C(=O)O	-7.9%	/	-5.0%	/	/
Cn1c(/C=N/Nc2nc3ccccc3[nH]2)nc2ccccc21	12.6µM*	3.98µM*	4.47µM*	?	-0.2%
CCOC(=O)c1cnc2c(-c3ccccc3)cnn2c1N	11.2µM*	-14.1%	1.58µM*	-10.5%	1.0%
Cc1c(/C=N/NC(=O)CNc2ccccc2)c2ccccn2c1C(=O)c1ccncc1	?	14.1µM*	?	?	?
O=S(=O)(CCSc1nc2ccccc2s1)c1nc2ccccc2s1	15.8µM*	?	7.08µM*	?	-5.1%
CN1\C(=C/C=C/C=C/C=[N+](C)C)C(C)(C)c2ccccc21	-86.8%	3.55µM*	?	1.58µM*[fluorescent]	?
C[C@H](NC(=O)c1ccccc1)C(=O)Nc1nc(-c2ccccn2)cs1	-6.7%	-7.7%	-3.7%	-6.8%	-2.1%
Cc1ccc(C(=O)NNC(=O)c2ccc(S(=O)(=O)N3CCOCC3)cc2)cc1	24.0%	/	-20.7%	/	/
CCCOc1ccc(C(=O)Nc2cccnc2)cc1	-7.1%	/	28.4%[1.91 µM]	/	/
CS(=O)(=O)c1ccc(-c2cn3cc(C(=O)O)ccc3n2)cc1	10µM*	4.5%	7.94µM*	1.6%	4.4%
SMILES	VP16 counter	Tau fibril ThT	RORgamma inh	Tau fluor counter	Tau FP inhib
CN(C)C(=O)c1ccc2c(c1)N(CC(=O)NCc1ccc(F)cc1)C(=O)C1CCCCN21 (centres undefined)	/	-1.5%	/	-0.2%	-3.4%
C#CC(C)(CC)NC(=O)Cn1nnc(-c2ccc(OCc3ccccc3F)cc2)n1 (centres undefined)	/	7.2%	/	-12.8%	-11.7%
COCCNC(=O)c1ccc2c(c1)NC(=O)C(CS(=O)(=O)Cc1ccc(F)cc1Cl)N2 (centres undefined)	/	?	/	2.8%	?
O=C(CSc1nc2c([nH]c3ccccc32)c(=O)n1-c1ccccc1)Nc1cccc(C(F)(F)F)c1	/	13.8%	/	?	?
CCC(CC)c1nnc(NC(=O)c2cc(-c3ccccc3)nc3ccccc23)s1	11.2µM*	-3.2%	10µM*	-9.9%	-9.7%
CC(=O)C1=C(C)NC(SCC(=O)c2ccccc2)=C(C#N)C1CC(C)C (centres undefined)	?	-17.6%	11.2µM*	-18.5%	-7.9%
S=C(NCc1ccc2[nH]c3c(c2c1)CCCC3)Nc1ccccc1	10µM*	?	1.78µM*	12.6µM*[quencher]	11.8%
CCCn1c(=O)c(C(=O)NCc2ccc3c(c2)OCO3)c(O)c2ccccc21	?	/	12.6µM*	/	/
Brc1ccc(N/N=C(/N=Nc2nn[nH]n2)c2ccccc2)cc1	-0.9%	4.47µM*	?	8.91µM*[quencher]	?
Cc1ccc(C(c2cccc(Br)c2)c2c(C)[nH]c3ccccc23)s1 (centres undefined)	/	?	/	5.62µM*[quencher]	?
CC1CCN(C(=O)Cn2c(=O)oc3cc(S(=O)(=O)N4CCCCC4)ccc32)CC1	2.3%	7.0%	-3.1%	0.1%	-3.4%
Cc1ccc(C(=O)/C=C/Nc2ccccc2C(N)=O)cc1	2.82µM*	-12.1%	0.501µM*	-8.6%	-11.9%
Cc1ccc(C(=O)COC(=O)C(CC(C)C)NC(=O)C2CCC(C)CC2)cc1 (centres undefined)	/	7.5%	/	7.8%	-2.2%
Cc1ccc(S(=O)(=O)c2ccc([N+](=O)[O-])cn2)cc1	3.55µM*	/	3.16µM*	/	/
Cn1c(=O)c(CCc2ccccc2)nc2cnc(OCc3ccccc3)nc21	10.3%	/	-0.5%	/	/
CC(C)c1ccc(CN(Cc2ccco2)c2cnc(S(C)(=O)=O)nc2C(=O)Nc2ccc(F)cc2)cc1	/	6.5%	/	-4.4%	-3.7%
O=C(NCCc1ccccc1)c1cccc(N2CCCC2=O)c1	10µM*	/	11.2µM*	/	/
CC(=O)Nc1nnc(C2=COCCO2)o1	0.4%	-13.1%	2.0%	-14.0%	-3.3%
Cc1ccc(C)c(OCCOCCn2c(-c3ccc(Br)cc3)nc3ccccc3c2=O)c1C	/	-6.8%	/	-14.5%	?
CCOc1ccc(-c2ccc(NS(=O)(=O)c3cc(C)c(C)cc3C)cc2)nn1	/	-16.5%	/	?	-1.3%
CC(=O)N(/N=C1\Sc2ccccc2C1=O)c1cccc(C)c1	?	7.8%	7.08µM*	3.2%	-2.9%
CCc1nc(SC)ncc1C(=O)NCc1cccc(Br)c1	/	?	/	-13.3%	1.0%
O=C(N/N=C1\CC2CC=CC12)c1ccc(Br)cc1 (centres undefined)	0.0%	-16.8%	11.2µM*	3.5%	0.2%
COCCN(Cc1cc2cc3c(cc2nc1Cl)OCO3)C(=O)c1ccc(C)cc1	?	4.9%	1.58µM*	1.8%	-9.8%[2.34 µM]
CCOC(=O)c1sc(NC(=O)Nc2ccccc2F)nc1C	8.91µM*	0.8%	7.94µM*	-7.9%	-15.4%
O=C(/C=C/c1ccccc1)c1ccc(O)cc1	?	?	11.2µM*	-20.7%	7.2%
C=CCNC(=O)c1ccc(Cl)cc1Cl	9.1%	6.3%	6.8%	4.7%	-0.1%
Oc1cccc(-c2nc(-c3cccs3)c(-c3cccs3)[nH]2)c1	/	15.8µM*	/	12.6µM*[quencher]	?
CN1c2ccccc2C(O)=C(C(=S)Nc2ccccc2)S1(=O)=O	?	-24.4%	?	-16.0%	-7.8%
